Assay results reported in PubChem BioAssay (NCI).
Compounds without any hit were thinned out: in the full panel of roughly 79,000, 15% have a hit. Values without a mark were called inactive. Calls of active or inactive are those of the source. Rule as the data show it: active = growth inhibition above about 70%; inactive = the rest.

How the values were obtained:
[1] = NCI Yeast Anticancer Drug Screen. Data for the rad50 strain (AID 155);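 also: 0% = growth of vehicle-only cultures of the same strain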; details: S. cerevisiae rad50 strain growth inhibition, hits give high values
How it was run: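 DNA repair mutant yeast, compound exposure, growth read-out; inhibition is taken relative to vehicle.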

[2] = NCI Yeast Anticancer Drug Screen. Data for the mec2-1 strain (AID 157); details: S. cerevisiae mec2-1 strain, hits give high values
How it was run: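 mec2-1 yeast strain, carrying an alteration in DNA damage repair or cell cycle control, was exposed to compounds; growth inhibition was measured relative to vehicle-treated controls.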

[3] = NCI Yeast Anticancer Drug Screen. Data for the sgs1 mgt1 strain (AID 161);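 also: 0% = growth of cultures given vehicle only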; details: S. cerevisiae sgs1 mgt1 strain, hits give high values
How it was run: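 Compounds are added to genetically altered yeast, and growth is compared with cultures given vehicle alone to give percent inhibition.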

[4] = NCI Yeast Anticancer Drug Screen. Data for the cln2 rad14 strain (AID 165);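 also: 0% = growth equal to vehicle treated cultures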; details: S. cerevisiae cln2 rad14 strain, hits give high values
How it was run: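 Yeast carrying cln2 and rad14 alterations (cell cycle control and DNA damage repair) were exposed to compounds. Growth inhibition was measured against vehicle-treated controls.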

[5] = NCI Yeast Anticancer Drug Screen. Data for the bub3 strain (AID 167); details: S. cerevisiae bub3 mutant strain, hits give high values
How it was run: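 In this screen, a yeast mutant lacking normal mitotic checkpoint function is challenged with compound. Relative growth versus vehicle gives the inhibition value.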

[6] = NCI Yeast Anticancer Drug Screen. Data for the mlh1 rad18 strain (AID 175); details: S. cerevisiae mlh1 rad18 strain growth inhibition, hits give high values
How it was run: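 Growth inhibition of the yeast strain was measured after compound exposure and expressed relative to vehicle-treated controls. The strain carries defined defects in DNA damage repair.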

[7] = at 5.0 µM (retest, dose inferred, filed as 0.5)
[8] = at 50.0 µM (retest, dose inferred, filed as 5.0)

Row | SMILES | growth inhibition [1, 7] | growth inhibition [1, 8] | growth inhibition ([1]; at 50.0 µM) | growth inhibition [2, 7] | growth inhibition [2, 8] | growth inhibition ([2]; at 50.0 µM) | growth inhibition [3, 7] | growth inhibition [3, 8] | growth inhibition ([3]; at 50.0 µM) | growth inhibition [4, 7] | growth inhibition [4, 8] | growth inhibition ([4]; at 50.0 µM) | growth inhibition [5, 7] | growth inhibition [5, 8] | growth inhibition ([5]; at 50.0 µM) | growth inhibition [6, 7] | growth inhibition [6, 8] | growth inhibition ([6]; at 50.0 µM)
1 | CC(C)(C)c1ccc(O)c(Br)c1 | 0% | -4% | 90.9% (active) | -38% | 5% | 79.8% (active) | 0% | 2% | 83.8% (active) | 1% | -4% | 35.5% | 31% | -4% | 42.6% | 1% | 8% | 86.8% (active)
2 | O=C(Nc1ccc(Cl)c(Cl)c1)Nc1ccccc1O | 5% | 50% | 46.2% | 6% | 35% | 39.9% | 0% | 31% | 48.8% | 12% | 39% | 53.3% | 46% | 78% (active) | 64% | 1% | 54% | 76.2% (active)
3 | CN(C)c1ccc(C(C#N)(c2ccccc2)c2ccc(N(C)C)cc2)cc1 | 35% | 87% (active) | 39.3% | 14% | 92% (active) | 96.2% (active) | 48% | 93% (active) | 94.2% (active) | 1% | 89% (active) | 59.8% | 80% (active) | 91% (active) | 97.5% (active) | 16% | 86% (active) | 43.5%
4 | CCNc1nnnn1CC | -37% | 1% | -2.5% | -2% | -2% | 2.1% | 0% | 5% | -5.35% | 2% | 4% | 12.3% | -1% | -2% | 22.9% | 6% | 18% | 2.8%
5 | O=C(Cc1nc2cc(Cl)c(Cl)cc2nc1CC(=O)c1cccnc1)c1cccnc1 | -7% | 96% (active) | 96.3% (active) | -17% | 96% (active) | 98.2% (active) | -12% | 97% (active) | 92.6% (active) | -5% | 98% (active) | 94.3% (active) | -1% | 98% (active) | 95.4% (active) | -2% | 98% (active) | 97.8% (active)
6 | CCCCCCCCCCCC[n+]1ccc2ccccc2c1 | 97% (active) | 99% (active) | 99.6% (active) | 99% (active) | 100% (active) | 99.7% (active) | 98% (active) | 99% (active) | 99.2% (active) | 98% (active) | 100% (active) | 98.1% (active) | 99% (active) | 99% (active) | 99.5% (active) | 98% (active) | 100% (active) | 99.5% (active)
7 | Cc1cccc2c(N)c3ccccc3nc12 | 12% | 57% | 87.7% (active) | 3% | 13% | 43.3% | 1% | 7% | 73.7% (active) | 6% | 15% | 45.6% | 0% | -9% | 45% | 6% | 24% | 67.8%
8 | COc1cccc(N=N/C(=N\NC(=O)c2cc(Br)ccc2O)c2ccc(N(CCC#N)CCC#N)cc2OC)c1 | 17% | 30% | 72% (active) | 22% | 35% | 48.9% | -8% | 34% | 34.5% | 0% | 19% | 20.9% | -2% | 42% | 39.4% | 26% | 43% | 76.2% (active)
9 | CC(C)c1ccc(C(=O)OC2CCCC2)cc1 | 8% | 98% (active) | 96.5% (active) | 9% | 100% (active) | 99.2% (active) | 9% | 99% (active) | 54.6% | 6% | 99% (active) | 94.3% (active) | 4% | 99% (active) | 53% | 4% | 99% (active) | 93.3% (active)
10 | Oc1ccc(Nc2ccc3ccccc3c2)cc1 | 9% | 97% (active) | 97.5% (active) | -5% | 98% (active) | 98.5% (active) | 3% | 98% (active) | 88.9% (active) | -5% | 98% (active) | 97.5% (active) | -5% | 96% (active) | 98% (active) | -1% | 98% (active) | 97.6% (active)
11 | [Cl-].[Rh+3].c1ccc(-c2ccnc3c2ccc2c(-c4ccccc4)ccnc23)cc1.c1ccc(-c2ccnc3c2ccc2c(-c4ccccc4)ccnc23)cc1.c1ccc(-c2ccnc3c2ccc2c(-c4ccccc4)ccnc23)cc1 | -27% | 65% | 97.1% (active) | -15% | 26% | 88.9% (active) | -10% | 87% (active) | 94.5% (active) | -4% | 43% | 85.7% (active) | -7% | 38% | 90.8% (active) | -12% | 88% (active) | 95.9% (active)
12 | CCCCOS(=O)(=O)c1ccccc1 | 7% | -25% | -6% | 10% | 1% | -2.6% | 0% | 1% | 8.95% | 5% | 0% | -23.1% | -23% | -6% | 0.8% | 3% | 1% | 14.2%
13 | CC1OC(OC2C(OC3CCC4(C)C(CCC5(C)C4CC=C4C6CC(C)(C)CCC6(C(=O)O)CCC45C)C3(C)CO)OCC(O)C2O)C(O)C(O)C1O (stereo unspecified) | 94% (active) | 99% (active) | 89.5% (active) | 87% (active) | 100% (active) | 89.8% (active) | 95% (active) | 99% (active) | 90.3% (active) | 89% (active) | 98% (active) | 88.5% (active) | 97% (active) | 99% (active) | 87.7% (active) | 93% (active) | 98% (active) | 88.2% (active)
14 | O=C(/C=C/C(Cl)(Cl)Cl)Nc1ccc(Cl)cc1 | -6% | 16% | 71.8% (active) | 42% | 21% | 85% (active) | -4% | 43% | 81% (active) | 25% | 8% | 77.5% (active) | 9% | 3% | 75.9% (active) | 18% | 64% | 85% (active)
15 | CCCCCCCCCCCCCCCC[N+]1(C)CCCC1c1cccnc1 (stereo unspecified) | 93% (active) | 99% (active) | 14.3% | 90% (active) | 99% (active) | 55.5% | 99% (active) | 99% (active) | 40.8% | 70% (active) | 99% (active) | 1.5% | 96% (active) | 99% (active) | 99% (active) | 89% (active) | 99% (active) | 68.8%
16 | O=C1C=CC(=O)N1c1cccc2c1CCCC2 | 99% (active) | 99% (active) | 91.9% (active) | 100% (active) | 100% (active) | 93.8% (active) | 100% (active) | 99% (active) | 94.7% (active) | 99% (active) | 99% (active) | 93.5% (active) | 100% (active) | 99% (active) | 93.6% (active) | 99% (active) | 99% (active) | 93.1% (active)
17 | CCOC(=O)NC(/C=C/c1ccccc1)NC(=O)OCC | -2% | -27% | 61.8% | -1% | -31% | 29.6% | -4% | -29% | 30.1% | 5% | -33% | 29.9% | 2% | -20% | 11.8% | 1% | -26% | 83.6% (active)
18 | Cc1cc(C)c(C#N)c(Sc2nc(C)c([N+](=O)[O-])c(C)c2C#N)n1 | 56% | 54% | 66.7% | 37% | 44% | 29.7% | 49% | 54% | 84.5% (active) | 41% | 51% | 42.3% | 51% | 61% | 15% | 57% | 55% | 54.6%
19 | CC1(C)CCCC2=C1C(=O)N(SC(Cl)(Cl)Cl)C2=O | 98% (active) | 99% (active) | 90.3% (active) | 99% (active) | 99% (active) | 93.1% (active) | 100% (active) | 99% (active) | 90.5% (active) | 99% (active) | 99% (active) | 91.3% (active) | 100% (active) | 99% (active) | 89.9% (active) | 98% (active) | 99% (active) | 90.1% (active)
20 | O=C(C[P+](c1ccccc1)(c1ccccc1)c1ccccc1)c1ccccc1 | 0% | 10% | 11.8% | 9% | 14% | 23.4% | -7% | 11% | 22.1% | 18% | 12% | 8% | 2% | 8% | 16.6% | 5% | -46% | 34.6%
21 | CCOc1ccc(C(C[N+](=O)[O-])Sc2ccccc2N)cc1 (stereo unspecified) | 36% | 47% | 73.5% (active) | 36% | 46% | 92.1% (active) | 42% | 57% | 92.7% (active) | 29% | 29% | 83.9% (active) | 32% | 72% (active) | 91.7% (active) | 45% | 59% | 87% (active)
22 | CN(C)c1ccc(/C=C/c2nccc3ccccc23)cc1 | -9% | 96% (active) | 91% (active) | 8% | 96% (active) | 91.9% (active) | 3% | 97% (active) | 94.7% (active) | -8% | 96% (active) | 75.5% (active) | 4% | 97% (active) | 93.7% (active) | 10% | 95% (active) | 91% (active)
